HEK293 tox = kills HEK 293 cells | actives 6.6% (n = 94,000) | Potency, µM (top dose mostly 115 µM), for inactives: at the highest dose activity change, negative = cytotoxicity, usual class: inhibitors | AID 1345083 | HEK 293 viability, ATP luminescence (CellTiter-Glo), 48-72 h; note: nearly all actives have a fitted effect of over 60% in size
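ATP-coupled CellTiter-Glo luminescence served as viability read-out, recorded 10 min after reagent addition at room temperature. HEK 293 cells, 250 cells/well, had been incubated with pintool-transferred compound for 48 or 72 hr at 37 degree Celsius.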
Luciferase inh = Photinus pyralis luciferase inhibition | P08659 | purified P. pyralis luciferase, luminescence, biochemical | Potency, µM (doses to about 115 µM), hits mostly inhibitors | actives 2.5% (n = 76,000) | AID 1347043; note: nearly all actives have a fitted effect of over 65% in size
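Biochemical qHTS: compound (6-point titration) added to 10uM D-luciferin plus 10uM ATP in Tris acetate pH 7.5 buffer with Mg, Tween-20 and BSA, then purified enzyme at 10nM; light output imaged.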
3T3 cytotox = cytotoxic compounds in NIH 3T3 cells; NIH 3T3 viability, CellTiter-Glo ATP luminescence, 48-72 h; Potency, µM (series often up to 96.7 µM), for inactives: at the highest dose activity change, negative = cytotoxicity, usual class: inhibitors; actives 4.3% (n = 94,000); note: nearly all actives have a fitted effect of over 55% in size
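Cytotoxicity is measured as loss of cellular ATP: NIH 3T3 cells (400/well) are exposed to compound for 48 or 72 hr at 37 °C, then CellTiter-Glo luminescence is imaged after 10 min at room temperature.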
hNpr1 antagonist = human Npr1 receptor antagonism. P16066. HEK293 hNpr1 GloSensor cGMP, ANP-stimulated luminescence. Potency, µM (top dose mostly 46.3 µM), without a hit: at the top dose activity change, negative = inhibition, most hits filed as inhibitors. actives 1.6% (n = 76,000). AID 1347048; calls by dose curve; note: nearly all actives have a fitted effect of over 60% in size
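HEK293 cells stably expressing human Npr1 and cGMP GloSensor pGS-40F, loaded 2 h with 2% GloSensor reagent, given compound 30 min at room temperature. Luminescence read before and 20 min after 0.1 nM hNppA.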
GPT2 inh = inhibitors of human GPT2 alanine aminotransferase; actives 0.25% (n = 100,000); Recombinant GPT2, coupled pyruvate oxidase/HRP Amplex Red fluorescence; Q8TD30; Potency, µM (doses to about 57.7 µM), inactives show at the highest dose activity change, negative = inhibition, most hits filed as inhibitors; AID 1671188; note: nearly all actives have a fitted effect of over 60% in size
Target sequence (Q8TD30 whole entry, looked up): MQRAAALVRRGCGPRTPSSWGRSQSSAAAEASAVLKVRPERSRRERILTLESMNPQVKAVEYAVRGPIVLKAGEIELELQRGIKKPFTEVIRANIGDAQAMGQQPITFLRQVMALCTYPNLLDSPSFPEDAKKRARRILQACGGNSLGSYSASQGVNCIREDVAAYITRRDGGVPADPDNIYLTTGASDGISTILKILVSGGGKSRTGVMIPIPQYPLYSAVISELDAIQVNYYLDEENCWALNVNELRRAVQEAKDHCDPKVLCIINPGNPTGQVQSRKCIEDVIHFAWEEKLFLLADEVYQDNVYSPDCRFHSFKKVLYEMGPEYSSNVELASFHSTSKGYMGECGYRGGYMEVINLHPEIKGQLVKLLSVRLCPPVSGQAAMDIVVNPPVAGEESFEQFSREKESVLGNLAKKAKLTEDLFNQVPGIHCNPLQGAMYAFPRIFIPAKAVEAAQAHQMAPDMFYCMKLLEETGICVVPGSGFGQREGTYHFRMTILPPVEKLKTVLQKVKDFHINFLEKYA
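Inhibition is scored from Amplex Red fluorescence generated when pyruvate oxidase and HRP act on pyruvate released by GPT2. Reactions contain 10ng/uL enzyme, 250uM a-KG and 2mM L-alanine and run 30 min at room temperature.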
* marks the source's active call; other numbers are inactive results; i = inactive; ? = inconclusive; · = not tested or not shown; ! = a repeat was not active; [ ] = another dose, or the depositor's remark. Shown are actives, neighbours in structure and some others; about 10% of the full set was active somewhere. Unless noted, calls come from the whole dose curve; as a rule, active = well fitted curve in the direction sought with a large enough effect; inconclusive = small, poorly fitted or top-dose-only effect, or another doubt; inactive = no such curve, though single readings can be large; an effect the other way counts as inactive or inconclusive. % is set by controls: 0 for no effect and ±100 for the full control effect; potency is the fitted concentration of half-maximal effect.

SMILES	HEK293 tox	Luciferase inh	3T3 cytotox	hNpr1 antagonist	GPT2 inh
CC(C)NC(=O)C1CCCCN1Cc1ccc(-c2ccsc2)cc1 (centres undefined)	50µM*	·	?	·	i
COc1ccc(CN2CC(CNc3ccccc3)C3(C2)CN(c2ccccc2)C3)cc1O (centres undefined)	40µM*	i	28µM*	-8%[70.6 µM]	?
Fc1ccc2c(c1)nc1n2[C@@H](CNCc2c[nH]c3ccccc23)COC1	?	i	?	-22%[70.6 µM]	-14%[88.5 µM]
Oc1ccccc1CN1C[C@H](O)C[C@H]1c1nc(-c2ccccc2)no1	?	i	?	0%[70.6 µM]	i
Cc1cn2nc(C(=O)N3CCCC3)cc2c(=O)[nH]1	2%	i	i	10%	1%
CC(C)CN1C(=O)CCc2cc(NC(=O)c3ccc(N(C)C)cc3)ccc21	28µM*	?	?	-29%	-9%
CC1(C)[C@H](Cc2cc(-c3ccc(F)cc3)on2)C[C@@H]1NC1CCC1	40µM*	i	35µM*	4%[70.6 µM]	2%[88.5 µM]
O=C(NCc1cccs1)c1ccc2nnc(-c3cc(F)ccc3F)n2c1	-13%	·	-26%	·	i
O=C(COc1ccccc1)N1CCC(Oc2cnc3c(ccn3-c3cncnc3)c2)CC1	89µM*	i	-67%[138 µM]	-30%[70.6 µM]	-7%[88.5 µM]
CN1CCN(C(=O)c2cc(-c3cccc(C(F)(F)F)c3)c3nncn3n2)CC1	-25%	·	?	·	?
Cc1ccc(-c2ccc3c(n2)CN(C)C(=O)CO3)cc1	?	89µM*	?	?	3%[88.5 µM]
OCC1(CN2CCCC2)CCN(Cc2cc(F)cc(F)c2)CC1	-5%	i	-30%	7%	-2%
Cc1nc(CN2C[C@H](C(=O)Nc3cccc(F)c3)C[C@@H]2c2ccc(F)cc2)cs1	40µM*	i	40µM*	-18%[70.6 µM]	?
CCOc1cccc2c1OC[C@@H]1CN(CCOC)C(=O)CCN(C(=O)CC)[C@H]21	-4%	·	?	·	·
COC1CCN(C(=O)c2ccnc(-c3nnc4ccc(N(C)c5ccccc5)nn34)c2)CC1	?	i	3.5µM*	-6%	-9%
COc1ccccc1-c1cccc(COc2ccc3c(cnn3CC[S+](C)(=O)[O-])c2)c1	?	?	?	?	-12%[88.5 µM]
CN(c1cc(=O)c2ccnc(-c3ccc(F)c(Cl)c3)c2o1)C1CCOCC1	-17%[172 µM]	i	?	-11%[70.6 µM]	5%[88.5 µM]
Cc1ccc(-c2ccccc2CN2CCN([S+](=O)([O-])CCC(F)(F)F)CC2)cc1Cl	?	·	-35%	·	4%
O=C(NCCc1ccccc1)Nc1cccc(-c2ccc(N3CCCCC3)nn2)c1	?	0.25µM*	-27%	8.9µM*	-10%
Cc1ccc(-n2nc(C)c([C@H]3C=C[C@@H](OC(=O)Nc4ccc(C(C)C)cc4)C3)c2C)cc1Cl	28µM*	i	?	-12%	2%
c1ccc(CN2CCC[C@H]2c2nc(-c3ccc(-n4ccnc4)nc3)no2)cc1	89µM*	i	?	-3%[70.6 µM]	-21%[88.5 µM]
COc1ccc(CCc2nc3nccc(-c4ccc5c(c4)OCCCO5)n3n2)cc1OC	45µM*	?	?	-5%	-1%
COc1ccc(Nc2ccnc(N3CCN(C(=O)c4cccc(OC)c4)CC3)n2)cc1	16µM*	·	25µM*	·	i
COc1cc(OC)cc(OCc2nc3c(n2Cc2ccccc2)C(=O)N(Cc2ccccc2C#N)CCN3)c1	?	i	-42%	-20%	-29%
O=C(O)c1cccc(-c2cnc3ccccc3c2)c1	-12%[172 µM]	·	-14%[138 µM]	·	-5%[88.5 µM]
SMILES	HEK293 tox	Luciferase inh	3T3 cytotox	hNpr1 antagonist	GPT2 inh
O=C(Nc1ccccc1)[C@H]1O[C@H](CCN2CCN(c3ccc(F)cc3)CC2)CC[C@@H]1O	?	i	?	-13%[70.6 µM]	i
N#Cc1ccc(CN2CC[C@H](c3nnc(-c4ccccc4)o3)C2)cc1	?	i	?	-1%[70.6 µM]	i
COc1cc(O)c2c(c1)C1=C[C@H](O)[C@@H](O)C[C@]1(C)OC2=O	·	·	·	·	i
Cc1ccc(-c2ccccc2CN2CCC(C(=O)NCCc3ccccc3)CC2)cc1Cl	40µM*!	·	25µM*	·	2%
COc1ccc(F)cc1-c1cccc(COc2ccc3c(cnn3CC[S+](C)(=O)[O-])c2)c1	?	i	?	?	-20%
COc1cccc(-c2ccnc3nc(-c4cccs4)nn23)c1	?	16µM*	?	-14%	-3%
COCc1ccc2c(c1)c(OC(C)(C)C(=O)NC1CCN(C)CC1)nn2CCC(C)C	?	i	89µM*	3%[70.6 µM]	-17%[88.5 µM]
O=C1Cc2c(-c3ccccc3OCc3ccccc3)n[nH]c2CN1Cc1ccccn1	100µM*	i	?	-10%[70.6 µM]	i
Fc1cccc(-c2cc3c(cn2)CN(Cc2ccncc2)CCN3)c1	?	40µM*	-23%[138 µM]	-23%[70.6 µM]	-4%[88.5 µM]
Cn1cccc1CN1CCCC2(CC(Cc3ccccc3)=NO2)C1 (centres undefined)	?	i	?	-5%[70.6 µM]	i
COc1cccc(Nc2ncc3c(n2)C(C)(C(=O)NCCCn2ccnc2)CC3)c1 (centres undefined)	?	i	25µM*	1%[70.6 µM]	0%[88.5 µM]
CN1c2cc(C(=O)N3CCN(c4cccc(Cl)c4)CC3)ccc2C(=O)N2CCCC21 (centres undefined)	79µM*	i	-15%	-5%	1%
CCCCN(C)C(=O)CN1C(=O)NC2(CCC(C)CC2)C1=O (centres undefined)	-6%	i	-16%	7%	i
COc1ccc(CN2CC(CN[S+](=O)([O-])c3ccccc3)C3(C2)CN(c2ccccc2)C3)cc1O (centres undefined)	?	i	22µM*	-11%	i
CNC(=O)c1cc(C)nc2onc(C3CCN([S+](=O)([O-])c4ccccc4)C3)c12 (centres undefined)	-6%	·	-1%	·	·
Cc1cc(C)c(CNC(=O)c2nc(-c3ccccc3C)cc3c2ccn3C(C)C)c(=O)[nH]1	22µM*	i	28µM*	?	-12%[88.5 µM]
Cc1cccc(C2CN(C)CCc3c2cc(O)c(O)c3Cl)c1 (centres undefined)	·	·	·	·	7.1µM*
CCOc1ccc(C(=O)Nc2ccc3ncnc(N4CCCCC4)c3c2)cc1	?	i	?	-3%	5%
COc1ccccc1Cn1ccn2nc3c(c2c1=O)CCCC3	45µM*	i	?	-4%	i

High-throughput results as filed in PubChem BioAssay.
